Data reported in the supplement of paper PMC12808144.
Unmarked numbers belong to inactive results.

Tests used:
[1] = tested on: NHEM-hTERT; assay: cell viability relative to DMSO control (fraction of DMSO control); higher = less cytotoxic, active = 0.5 or less; conditions: 1 µM; 120 h
Method in brief: (§1)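 Cells in 40 µl per well went into 384-well plates pre-spotted acoustically with a TargetMol library of 315 approved anti-cancer drugs, each at 1 µM in duplicate, for 120 h. Seeding was 2500/well for NHEM-hTERT immortalized melanocytes and 1500/well for patient-derived Mel-DCC-11 and its resistant subline Mel-DCC-11-R, which was run alone and with 8 µM of its selecting drug. Luminescence was read with ATPlite 1step. Viability was normalised to vehicle-treated controls and averaged over duplicates.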

[2] = tested on: Mel-DCC-11-R; assay: cell viability relative to DMSO control (fraction of DMSO control); higher = less cytotoxic, active = 0.8 or less; conditions: 1 µM, 120 h
Method in brief: as §1

| Structure (SMILES) | cell viability [1] | cell viability ([2]; vemurafenib co-treatment 0 µM) | cell viability ([2]; vemurafenib co-treatment 8 µM) |
| --- | --- | --- | --- |
| CCc1ccc(CCOc2ccc(CC3SC(=O)NC3=O)cc2)nc1.Cl (centres undefined) [Pioglitazone hydrochloride] | 1.09 | 0.921 | 1.18 |
| CC[C@H](Nc1ncnc2[nH]cnc12)c1nc2cccc(F)c2c(=O)n1-c1ccccc1 [Idelalisib] | 0.983 | 1.07 | 0.961 |
| O=C(CCCCCCNC(=O)c1cnc(N(c2ccccc2)c2ccccc2)nc1)NO [Rocilinostat] | 0.847 | 0.681 (active) | 0.644 (active) |
| Cc1ccc(NC(=O)c2ccc(CN3CCN(C)CC3)cc2)cc1Nc1nc(-c2cccnc2)cs1 [Masitinib] | 0.801 | 1.1 | 0.944 |
| COc1ccc2[nH]cc(CCNC(C)=O)c2c1 [Melatonine] | 0.936 | 0.786 (active) | 0.839 |
| C1=C/COCc2cc(ccc2OCCN2CCCC2)Nc2nccc(n2)-c2cccc(c2)COC/1 [Pacritinib] | 1.04 | 1.46 | 1.06 |
| CC=Cc1ccc(OC)cc1 (stereo in doubt) [cis-Anethol] | 0.759 | 1.26 | 0.591 (active) |
| C=C1CC[C@@H]2[C@](C)(CO)[C@H](O)CC[C@@]2(C)[C@@H]1C/C=C1/C(=O)OC[C@H]1O [Andrographolide] | 1.17 | 0.887 | 1.02 |
| CS(=O)(=O)CCNCc1ccc(-c2ccc3ncnc(Nc4ccc(OCc5cccc(F)c5)c(Cl)c4)c3c2)o1 [Lapatinib] | 0.822 | 1.12 | 0.841 |
| Cc1nc(Nc2ncc(C(=O)Nc3c(C)cccc3Cl)s2)cc(N2CCN(CCO)CC2)n1.O [Dasatinib monohydrate] | 0.506 | 1.65 | 1.54 |
| Nc1nc(Cl)nc2c1ncn2[C@H]1C[C@H](O)[C@@H](CO)O1 [Cladribine] | 0.592 | 0.977 | 0.722 (active) |
| Cn1nnc2c(C(N)=O)ncn2c1=O [Temozolomide] | 1.01 | 0.884 | 0.874 |
| NCCNc1ccc(NCCN)c2c1C(=O)c1ccncc1C2=O.O=C(O)/C=C\C(=O)O.O=C(O)/C=C\C(=O)O [Pixantrone dimaleate] | 0.889 | 1.62 | 0.868 |
